# Assay outcomes as filed in PubChem.
# G9a inh = blocks human histone lysine methyltransferase G9a; 8.8% of 350,000 active; Potency, µM (titrated, usually from 102 µM), for the others: at the top dose activity, negative = inhibition, most hits filed as inhibitors; AID 504332; G9a H3K9 monomethylation, AlphaScreen, 2 h; Q96KQ7; further: on the % scale 0 is the no-effect control and ±100 the full control effect; nearly all actives have a fitted effect of over 75% in size
# Target sequence (Q96KQ7 913-1193 limits assumed): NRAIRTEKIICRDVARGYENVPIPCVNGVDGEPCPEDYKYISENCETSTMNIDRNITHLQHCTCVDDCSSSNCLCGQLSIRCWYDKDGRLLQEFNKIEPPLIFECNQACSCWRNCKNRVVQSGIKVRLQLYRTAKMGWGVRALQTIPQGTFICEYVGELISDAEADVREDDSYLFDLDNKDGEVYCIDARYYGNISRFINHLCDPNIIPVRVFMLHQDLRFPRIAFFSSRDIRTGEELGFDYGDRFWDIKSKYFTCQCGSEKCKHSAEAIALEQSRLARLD
#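 AlphaScreen detection with an anti-monomethyl H3K9 antibody quantified product after a 2 h room-temperature reaction containing 500 nM biotinylated H3K9 peptide, 20 µM SAM and 20 nM enzyme, which had been preincubated 15 min with compound.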
# L3MBTL1 block = blocks human L3MBTL1; Q9Y468; AlphaScreen L3MBTL1–H3K9me1 peptide binding; Potency, µM (titrated, usually from 57.1 µM), inactives show at the highest dose activity, negative = inhibition, most hits filed as inhibitors; 0.66% of 230,000 active; AID 485360; further: on the % scale 0 is the no-effect control and ±100 the full control effect; nearly all actives have a fitted effect of over 60% in size
#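 L3MBTL1 (50 nM) pre-complexed 30 min with biotinylated H3(1-15)K9me1 peptide (75 nM), then compounds added for 30 min at room temperature; AlphaScreen streptavidin donor/nickel chelate acceptor beads (10 ug/mL final) read after 30 min dark incubation.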
# HP1b chromo inh = blocks HP1-beta chromodomain binding to methylated histone tails; P83916; AlphaScreen HP1-beta / biotin-H3K9me3 peptide binding; AID 540317; 0.56% of 390,000 active; Potency, µM (titrated, usually from 114 µM), inactives show top-dose activity change, negative = inhibition, actives largely listed as inhibitors; further: nearly all actives have a fitted effect of over 70% in size
# Target sequence (P83916 whole entry, looked up): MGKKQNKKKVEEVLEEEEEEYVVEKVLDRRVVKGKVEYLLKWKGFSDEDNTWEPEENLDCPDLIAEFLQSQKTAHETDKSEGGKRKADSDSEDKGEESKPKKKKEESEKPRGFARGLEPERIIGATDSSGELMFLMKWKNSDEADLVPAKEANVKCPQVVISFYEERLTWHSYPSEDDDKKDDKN
#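 AlphaScreen: HP1-beta (50 nM) preformed 30 min with biotin-H3(1-18)K9me3 peptide (50 nM) in PBS pH 7.4, 0.01% Tween-20. Compound added for 30 min at RT, then streptavidin donor/nickel chelate acceptor beads (10 ug/mL) for 30 min.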
# Sfp inh = inhibitors of Bacillus subtilis Sfp phosphopantetheinyl transferase | Biochemical Sfp PPTase activity, qHTS | Potency, µM, for the others: largest response in the series, negative = inhibition, most hits filed as inhibitors | Q9F4F7 | AID 1490 | 3.5% of 310,000 active;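 further: the enzyme is Sfp with the accession as filed and its product quenches rhodamine fluorescence; 0% = enzyme reaction without inhibitor and -100% = no enzyme wells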
#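 With Hepes-Na pH 7.6 buffer containing 10 mM MgCl2, Sfp (15 nM) modified BHQ-2-YbbR (12.5 uM) using rhodamine-CoA (5 uM). Two reads 30 minutes apart at 525/598 nm yielded each well's rate.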
# JMJD2A Tudor = blocks the human JMJD2A Tudor domain. O75164. AlphaScreen JMJD2A-Tudor / H3K4me3 peptide binding. Potency, µM (top dose mostly 114 µM), without a hit: at the highest dose activity change, negative = inhibition, actives largely listed as inhibitors. 4.4% of 390,000 active; further: on the % scale 0 is the no-effect control and ±100 the full control effect; nearly all actives have a fitted effect of over 50% in size
# BAZ2B inh = BAZ2B (human) inhibition; Q9UIF8; AlphaScreen BAZ2B-H3K14Ac peptide displacement; Potency, µM (series often up to 114 µM), inactives show at the highest dose activity change, negative = inhibition, usual class: inhibitors; 4.4% of 360,000 active; AID 504333; further: on the % scale 0 is the no-effect control and ±100 the full control effect; nearly all actives have a fitted effect of over 60% in size
#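 Inhibition is scored as reduced AlphaScreen emission. The BAZ2B/b-H3(5-23)K14Ac complex (50 nM each) in PBS pH 7.4, 0.01% Tween-20 meets compound (up to 110 uM) for 30 min at RT before bead addition.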
# An asterisk follows results filed as active; ? = inconclusive; . = no result shown; ! = a repeat was not active; [ ] = another dose, or the depositor's remark. Compounds with a hit are over-represented: about 12% of the library has one in this group of screens. The call rests on the fitted dose curve; in most records, active means well fitted curve in the direction sought with a large enough effect; inconclusive means small, poorly fitted or top-dose-only effect, or another doubt; inactive means no such curve, though single readings can be large; an effect the other way counts as inactive or inconclusive. Potency means the concentration at half of the fitted maximal effect.
SMILES,G9a inh,L3MBTL1 block,HP1b chromo inh,Sfp inh,JMJD2A Tudor,BAZ2B inh
Cn1c(=O)oc2cc(S(=O)(=O)N3CCc4ccccc43)ccc21,34%,-12%,80%,14%,1%[11.4 µM],-39%
CN(C)c1ccc(NC(=O)CN2C(=O)CN=C(c3ccccc3)c3cc(Cl)ccc32)cc1,40µM*,.,?,79µM*,28µM*,35µM*
CC1=C/C(=N\NC(=S)NCCc2ccccc2)CC(C)(C)C1,40µM*,-9%[11.4 µM],-11%,3%,50µM*,?
CN1CCC(OC(=O)Cc2ccccc2)CC1,-10%,-8%,50%,15%,-11%,-4%
Nc1cc(Cl)c2nonc2c1[N+](=O)[O-],32µM*,-2%,42%,-17%,-13%,13%
C=CCN1C(=O)NC(=O)/C(=C/c2cc3c4c(c2)CCCN4CCC3)C1=O,?,28µM*,20µM*,?,?,50µM*
CCN1C[C@]2(C)CC[C@H](OC)[C@]34C5C[C@@H]6CC[C@@](O)(C5C(=O)O6)C(C13)[C@@H](OC(=O)c1ccccc1)C24,.,.,.,9%,.,.
CCOc1cccc(CNCCc2c(C)[nH]c3ccc(OC(F)(F)F)cc23)c1O,10µM*,.,?,?,40µM*,35µM*
O=[N+]([O-])c1ccc2c(c1)Cc1cc(O)ccc1-2,.,.,4%,.,-28%,.
N[C@@H](CCP(=O)(O)O)C(=O)O,.,.,.,-16%,.,.
Cc1ccc(-n2c(O)c(/C=N/c3ncc(Br)cc3Br)c(=O)[nH]c2=O)cc1,9%[59 µM],8%,4%,-10%,-14%,?
COC(=O)[C@@]1(Cc2ccccc2)[C@H]2c3cc(C(=O)N(C)C)n(C)c3C[C@H]2CN1C(=O)c1ccccc1,.,.,.,12%,.,.
COc1ccc(CN2C(=O)NC(=O)/C(=C\c3cc(OC)c(OC)c(OC)c3)C2=O)cc1,?,.,-24%,-9%,50µM*,?
Oc1c(Br)cc(Br)cc1CN1CCN(Cc2ccccc2)CC1,45µM*,.,-9%,-9%,20µM*,79µM*
Nc1nonc1C(=O)N/N=C/c1ccc([N+](=O)[O-])o1,50µM*,35µM*,?,-28%,?,56µM*
CC1[C@H]2Cc3ccc(O)cc3[C@]1(C)CCN2CCc1ccccc1 (some centres not stated),.,?,39%,.,-17%,.
CCOC(=O)N1CCC(NC(=O)c2ccc3c(c2)N(Cc2cccc(C)c2)C(=O)c2ccccc2S3(=O)=O)CC1,6%[59 µM],.,42%,.,-20%,-13%
CCOP(=O)(Cc1cc(C(=O)CC)c(C)o1)OCC,8.9µM*,-4%,55%,?,9%,-5%
CC(N)Cc1ccc(O)cc1 (configuration not stated),-34%[2.33 µM],.,.,8%,.,.
CCCCOCCCn1c(N)c(C(=O)OCCOC)c2nc3ccccc3nc21,8%[59 µM],-4%,32%,13%,6%,-6%
CC(C)(C)NC[C@H](O)c1cc(Cl)c(N)c(Cl)c1,20%[21.5 µM],.,.,5%,.,.
COc1ccc(CNCC(=O)N2CCC3(CC2)OCCO3)cc1,22µM*,1%,?,-12%,13µM*,35µM*
c1ccc(CN2CCCC3(CCNCC3)C2)cc1,-1%[12.7 µM],.,.,-14%,.,.
Cc1cccc(C(=O)O)c1O,-27%[2.33 µM],.,.,?,.,.
COc1cc(/C=N/Nc2ccc(S(N)(=O)=O)cc2)cc(OC)c1OC,-36%,2%,?,18%,?,-16%
SMILES,G9a inh,L3MBTL1 block,HP1b chromo inh,Sfp inh,JMJD2A Tudor,BAZ2B inh
COc1cccc(N2C(=O)NC(=O)/C(=C/c3ccc([N+](=O)[O-])s3)C2=O)c1,11µM*,.,35µM*,25µM*,22µM*,35µM*
CN1C(=O)NC(=O)C2(Cc3ccccc3N3CCOCC32)C1=O (configuration not stated),-1%[59 µM],-4%,5%,-1%,-1%,3%
CCn1c(O)c(/C=N/NC(=O)c2ccccc2)c(=O)[nH]c1=S,-7%,.,58%,31%,56µM*,40µM*
CC(Cc1ccccc1)NC(N)=O (configuration not stated),?,4%,28%,15%,1%,7%
Cc1cccc2c1=NC(=O)/C(=C/c1c(O)[nH]c(=O)[nH]c1=O)C=2,10µM*,-4%,9%,50µM*,-21%,?
CNC(=S)S,.,.,.,-19%,.,.
CN(CCc1ccc(Cl)c(Cl)c1)[C@@H]1CCCC[C@@H]1N1CCCC1,-31%[59 µM],.,.,16%,.,.
C=C[C@]12CN(C)[C@H]3C1[C@@]1(C(=O)Nc4ccccc41)[C@H]1C[C@H]2[C@H]3CO1,27%[21.5 µM],.,.,11%,.,.
C=CCn1c(O)c(/C=N/NC(=O)CCCC)c(=O)[nH]c1=S,102%[59 µM],.,18%,2%,79µM*,?
Cc1cc(OCC(=O)N2CCN(CCc3ccccn3)CC2)cc(C)c1Cl,-23%[59 µM],.,46%,.,-10%,-37%
CN1C(=O)/C(=C\N2CCc3ccccc32)C(=O)NC1=S,?,-10%,-2%,35µM*,?,-8%
Nc1ccc2c(c1)Cc1cc([N+](=O)[O-])ccc1-2,50µM*,0%,9%,13%,-10%,-23%
CC/C=C\C/C=C\C/C=C\C/C=C\C/C=C\CCCC(=O)NCCc1ccc(O)c(O)c1,.,.,.,-13%,.,.
CN1C[C@@H](C(=O)N[C@@]2(C)O[C@]3(O)C4CCCN4C(=O)[C@@H](Cc4ccccc4)N3C2=O)C=C2c3cccc4[nH]cc(c34)C[C@@H]21 (some centres not stated),.,.,.,-31%,.,.
CO[C@@H](C)[C@](O)(C(=O)OCC1=CCN2CC[C@@H](O)[C@H]12)C(C)C,25%[21.5 µM],.,.,14%,.,.
COc1cc2c(cc1O)C(Cc1ccc(O)cc1)NCC2 (configuration not stated),79µM*,1%,36%,-4%,-13%,-29%
CC1C(=O)OC2CCN3CC=C(COC(=O)[C@](C)(O)[C@]1(C)O)C23 (some centres not stated),-10%[2.33 µM],.,.,33%,.,.
CC[C@@]1(O)C(=O)OCc2c1cc1n(c2=O)Cc2cc3c(NC(=O)CN)cccc3nc2-1,?,53%,41%,56µM*,-22%,?
CCOC(=O)c1sc(/N=C/c2c(O)n(-c3ccccc3)c(=O)[nH]c2=O)c(C#N)c1C,?,.,?,50µM*,?,?
Cc1cc(-c2cc(C)c(N)c(C)c2)cc(C)c1N,.,.,?,.,50µM*,.
